Measurements as given in PubChem BioAssay (Tox21).
“And” between values parts separate entries of the source, which are not always exact repeats. Equal entries are not always repeated. Inconclusive results are not listed. Where a call stands in place of a potency, no number is given. Where a structure was tested more than once in an assay, its records may differ in their call. The source made the active and inactive calls. Unless noted, calls follow the shape of the full dose curve.

Assays:
[1] = Nuclear factor erythroid 2-related factor 2/antioxidant responsive element (Nrf2/ARE) small molecule agonists: qHTS cell viability counter screen in human keratinocytes (AID 1919968; active = well fitted curve in the direction sought with a large enough effect in the repeat runs; an effect the other way counts as inactive or inconclusive; also: nearly all actives have a fitted effect of over 55% in size; also: potency is read from the fitted curve at half-maximal effect)
How it was run: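 Cells of the KeratinoSens line were plated at 1,500 per well and left for 5 h before compound transfer from DMSO stocks. After a 23 h incubation (37 C, 5% CO2), CellTiter-Fluor was added. Signal was taken as fluorescence intensity 1 h later.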

[2] = Nuclear factor erythroid 2-related factor 2/antioxidant responsive element (Nrf2/ARE) small molecule agonists: luciferase reporter gene qHTS assay in human keratinocytes (AID 1919969); also: nearly all actives have a fitted effect of over 35% in size; also: potency is read from the fitted curve at half-maximal effect
[3] = target: Gonadotropin-releasing hormone receptor (Homo sapiens) (UniProt P30968); assay: Human gonadotropin-releasing hormone receptor (GnRHR) small molecule agonists, calcium flux assay in GnRHR-HEK293 cells (AID 1920063); also: nearly all actives have a fitted effect of over 35% in size
Chain of Gonadotropin-releasing hormone receptor (Homo sapiens) (P30968 whole entry, looked up): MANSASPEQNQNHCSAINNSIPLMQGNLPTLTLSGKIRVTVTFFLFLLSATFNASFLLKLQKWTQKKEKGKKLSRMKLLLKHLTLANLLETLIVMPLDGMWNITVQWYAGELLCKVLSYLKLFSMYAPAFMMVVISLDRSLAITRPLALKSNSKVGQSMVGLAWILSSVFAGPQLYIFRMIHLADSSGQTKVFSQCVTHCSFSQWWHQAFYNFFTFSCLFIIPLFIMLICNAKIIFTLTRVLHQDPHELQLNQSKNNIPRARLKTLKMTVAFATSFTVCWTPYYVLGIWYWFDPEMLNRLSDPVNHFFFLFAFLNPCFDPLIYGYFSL
How it was run: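 Compounds dissolved in DMSO are pin-transferred onto dye-loaded GnRHR-HEK293 cells, which were seeded 18 h before at 37 C/5% CO2. Calcium signal is read as fluorescence intensity at 1 s intervals for 3 min.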

[4] = target: KiSS-1 receptor (Homo sapiens) (UniProt Q969F8); assay: Human kisspeptin (KISS1R) small molecule agonists, calcium flux assay in KISS1R-HEK293 cells (AID 1920064; active = well fitted curve in the direction sought with a large enough effect in the repeat runs; an effect the other way counts as inactive or inconclusive)
Chain of KiSS-1 receptor (Homo sapiens) (Q969F8 whole entry, looked up): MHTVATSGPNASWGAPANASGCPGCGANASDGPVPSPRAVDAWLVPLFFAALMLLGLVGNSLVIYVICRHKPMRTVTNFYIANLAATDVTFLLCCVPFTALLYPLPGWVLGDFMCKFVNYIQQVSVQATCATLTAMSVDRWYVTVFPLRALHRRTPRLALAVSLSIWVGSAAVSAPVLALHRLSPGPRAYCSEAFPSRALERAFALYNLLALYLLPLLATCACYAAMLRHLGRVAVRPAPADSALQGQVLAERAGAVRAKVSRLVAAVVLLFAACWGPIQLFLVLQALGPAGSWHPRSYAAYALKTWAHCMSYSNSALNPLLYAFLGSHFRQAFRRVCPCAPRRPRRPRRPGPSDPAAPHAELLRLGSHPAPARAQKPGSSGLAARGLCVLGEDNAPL
How it was run: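 Cell line: HEK293, stable human KISS1R. Dye loading 1 h at 37 C after 18 h culture. Read: kinetic fluorescence, 480/540 nm, 3 min at 1 s intervals.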

[5] = G protein-coupled receptor (GPCR) small molecule agonists, calcium flux assay: HEK293 wild type cell line counter screen (AID 1920065)
How it was run: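 Tox21 10K compounds, 15 concentrations each in triplicate, pin-transferred in DMSO onto dye-loaded cells; kinetic read at 480/540 nm for 3 min, 1 s intervals.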

[6] = p53 small molecule agonists, cell-based qHTS assay with human liver microsomes (AID 1963577)
How it was run: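 p53RE-bla cells, 4,000/well, compound added after 5 h, with human liver microsomes 0.5 mg/mL and NADPH 0.5 mg/mL final; 16 h at 37 C, then LiveBLAzer 2 h RT, fluorescence.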

[7] = p53 small molecule agonists, cell-based qHTS assay with rat liver microsomes (AID 1963578)
How it was run: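 p53RE-bla cells, 4,000/well, pre-incubated 5 h, then given compounds plus rat liver microsomes (0.5 mg/mL final) and NADPH (0.5 mg/mL final). Incubation 16 h at 37 C; beta-lactamase reporter read by LiveBLAzer fluorescence after 2 h at room temperature.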

[8] = p53 small molecule agonists, cell-based qHTS assay with human liver microsomes: qHTS cell viability counter screen (AID 1963579); also: nearly all actives have a fitted effect of over 45% in size; also: potency is read from the fitted curve at half-maximal effect
How it was run: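 p53RE-bla cells, 4,000/well, dosed 5 hours after plating, with human liver microsomes (0.5 mg/mL final) plus NADPH (0.5 mg/mL final), 16 hours at 37 C. Viability read as CellTiter-Glo luminescence after 30 min at room temperature.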

[9] = p53 small molecule agonists, cell-based qHTS assay with rat liver microsomes: qHTS cell viability counter screen (AID 1963580); also: nearly all actives have a fitted effect of over 45% in size; also: potency is read from the fitted curve at half-maximal effect
How it was run: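 Cytotoxicity counter screen: intracellular ATP read by CellTiter-Glo luminescence in the p53 reporter wells. HCT-116 p53RE-bla cells were treated for 16 h at 37 C alongside rat liver microsomes and NADPH, each 0.5 mg/mL final.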

[10] = p53 small molecule agonists, cell-based qHTS assay: qHTS cell viability counter screen (AID 1963581); also: nearly all actives have a fitted effect of over 45% in size
How it was run: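 ATP content measured by luminescence in HCT-116 p53RE-bla cells treated 16 h at 37 C, same wells as the reporter screen.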

[11] = target: 5-hydroxytryptamine receptor 2A (Homo sapiens) (UniProt P28223); assay: 5-hydroxytryptamine receptor 2A (HTR2A) small molecule agonists, cell-based qHTS assay (AID 1963587); also: nearly all actives have a fitted effect of over 30% in size; also: potency is read from the fitted curve at half-maximal effect
Chain of 5-hydroxytryptamine receptor 2A (Homo sapiens) (P28223 whole entry, looked up): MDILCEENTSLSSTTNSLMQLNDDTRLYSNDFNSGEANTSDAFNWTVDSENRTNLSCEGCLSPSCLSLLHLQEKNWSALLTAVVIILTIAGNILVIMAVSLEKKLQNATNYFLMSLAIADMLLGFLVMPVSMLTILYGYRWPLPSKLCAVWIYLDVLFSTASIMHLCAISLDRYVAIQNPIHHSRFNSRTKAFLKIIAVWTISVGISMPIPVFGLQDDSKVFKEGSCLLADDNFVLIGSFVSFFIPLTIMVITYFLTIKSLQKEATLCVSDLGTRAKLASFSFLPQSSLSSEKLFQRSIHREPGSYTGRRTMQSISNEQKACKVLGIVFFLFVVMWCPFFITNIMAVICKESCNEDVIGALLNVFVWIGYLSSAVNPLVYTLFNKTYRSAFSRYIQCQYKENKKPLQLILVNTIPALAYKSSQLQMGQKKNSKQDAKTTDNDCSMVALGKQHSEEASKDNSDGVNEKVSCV
How it was run: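 Kinetic calcium-flux fluorescence (2 min, 1 sec intervals) after compound addition in agonist mode. HTR2A-CHO cells were cultured 18 h, then dye-loaded 1 h at 37 C.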

[12] = target: Muscarinic acetylcholine receptor M1 (Homo sapiens) (UniProt P11229); assay: Cholinergic receptor muscarinic 1 (CHRM1) small molecule antagonists, cell-based qHTS assay (AID 1963588); also: nearly all actives have a fitted effect of over 40% in size; also: potency is read from the fitted curve at half-maximal effect
Chain of Muscarinic acetylcholine receptor M1 (Homo sapiens) (P11229 whole entry, looked up): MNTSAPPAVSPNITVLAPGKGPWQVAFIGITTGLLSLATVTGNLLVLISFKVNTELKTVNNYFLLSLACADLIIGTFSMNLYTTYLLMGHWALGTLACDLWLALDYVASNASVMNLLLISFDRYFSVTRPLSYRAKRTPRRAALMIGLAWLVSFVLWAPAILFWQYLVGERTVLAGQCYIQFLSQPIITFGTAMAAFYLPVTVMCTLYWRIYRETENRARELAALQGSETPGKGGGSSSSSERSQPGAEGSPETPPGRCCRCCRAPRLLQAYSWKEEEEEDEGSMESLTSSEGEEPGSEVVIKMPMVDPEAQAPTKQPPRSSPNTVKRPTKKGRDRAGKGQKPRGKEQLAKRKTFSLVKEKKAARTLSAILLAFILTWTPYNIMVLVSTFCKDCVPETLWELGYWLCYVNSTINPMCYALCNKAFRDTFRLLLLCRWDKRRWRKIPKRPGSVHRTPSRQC
How it was run: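 Compounds were tested at 15 concentrations in three independent runs. Dye-loaded CHRM1-CHO cells were exposed 5 min at room temperature before stimulation by acetylcholine added at 50nM. Intracellular calcium was read kinetically on FDSS for 3 min.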

[13] = target: Muscarinic acetylcholine receptor M1 (Homo sapiens) (UniProt P11229); assay: Cholinergic receptor muscarinic 1 (CHRM1) small molecule agonists, cell-based qHTS assay (AID 1963589); also: nearly all actives have a fitted effect of over 35% in size
How it was run: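 Homogeneous fluorescence calcium flux, agonist mode. Human M1-expressing CHO cells; compound dosed at 15 concentrations, three independent runs; signal sampled every 1 sec.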

[14] = cAMP Responsive Elements (CRE) small molecule agonists, cell-based qHTS assay (AID 1963590)
How it was run: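 HEK 293T cells stably bearing CRE-bla were plated at 2,000 cells per well and rested 18 h. Compounds, positive controls or DMSO were added for 3 h at 37 C. LiveBLAzer B/G substrate was then loaded for 2 h at room temperature.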

[15] = cAMP Responsive Elements (CRE) small molecule antagonists, cell-based qHTS assay (AID 1963591; active = well fitted inhibition curve with a large enough effect in the signal ratio in the repeat runs, not every such curve was filed as active; the % refers to the signal ratio; also: potency is read from the fitted curve at half-maximal effect)
How it was run: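 First, CRE-bla HEK293T cells settled 18 h at 37 C. Next, compound and 0.25 uM final NKH477 were applied for 3 h. Last, LiveBLAzer B/G substrate was loaded for 2 h at room temperature.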

[16] = target: Beta-2 adrenergic receptor (Homo sapiens) (UniProt P07550); assay: Adrenergic beta2 receptor (ADRB2) small molecule antagonists, cell-based qHTS assay (AID 1963592); also: series mostly up to about 92 µM; nearly all actives have a fitted effect of over 50% in size
Chain of Beta-2 adrenergic receptor (Homo sapiens) (P07550 whole entry, looked up): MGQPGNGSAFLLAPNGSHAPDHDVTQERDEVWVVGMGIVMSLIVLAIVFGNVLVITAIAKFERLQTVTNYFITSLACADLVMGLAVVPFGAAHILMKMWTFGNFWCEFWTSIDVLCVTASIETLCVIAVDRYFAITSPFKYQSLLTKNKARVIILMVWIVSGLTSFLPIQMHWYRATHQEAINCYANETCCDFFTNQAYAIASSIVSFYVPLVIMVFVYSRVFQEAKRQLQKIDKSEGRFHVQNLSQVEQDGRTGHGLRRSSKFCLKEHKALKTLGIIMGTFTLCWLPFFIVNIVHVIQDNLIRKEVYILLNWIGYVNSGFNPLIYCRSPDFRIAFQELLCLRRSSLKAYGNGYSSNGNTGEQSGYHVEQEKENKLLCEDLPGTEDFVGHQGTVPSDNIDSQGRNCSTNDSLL
How it was run: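 Assay format: CHO-ADRB2 cells, 18-20hr seeding at 37C/5% CO2, then compound plus 1nM isoproterenol agonist mix for 0.5hr RT. Homogeneous time-resolved fluorescence cAMP detection after 1hr, expressed as 665/615 nm ratio.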

[17] = target: D(2) dopamine receptor (Homo sapiens) (UniProt P14416); assay: Dopamine D2 receptor (DRD2) small molecule agonists, cell-based qHTS assay (AID 1963594); also: nearly all actives have a fitted effect of over 35% in size
Chain of D(2) dopamine receptor (Homo sapiens) (P14416 whole entry, looked up): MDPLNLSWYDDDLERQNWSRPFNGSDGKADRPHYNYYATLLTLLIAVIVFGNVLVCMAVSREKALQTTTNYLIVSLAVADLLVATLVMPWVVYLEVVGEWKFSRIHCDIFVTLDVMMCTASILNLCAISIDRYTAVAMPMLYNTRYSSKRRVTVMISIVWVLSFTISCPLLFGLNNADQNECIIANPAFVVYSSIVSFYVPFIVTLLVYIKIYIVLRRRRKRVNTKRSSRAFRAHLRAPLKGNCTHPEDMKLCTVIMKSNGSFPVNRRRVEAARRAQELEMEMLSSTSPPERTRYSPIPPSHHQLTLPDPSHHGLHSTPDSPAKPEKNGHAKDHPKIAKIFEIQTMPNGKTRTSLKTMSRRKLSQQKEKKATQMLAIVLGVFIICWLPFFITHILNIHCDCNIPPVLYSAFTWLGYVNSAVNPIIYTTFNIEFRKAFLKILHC
How it was run: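 cAMP accumulation in DRD2-HEK293 cells measured by HTRF after 1 h detection; compounds added 10 min before NKH477 (200nM […]) forskolin-analogue stimulation, 30 min at room temperature, with Ro20-1724 present at 0.1 mM final.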

[18] = target: D(2) dopamine receptor (Homo sapiens) (UniProt P14416); assay: Dopamine D2 receptor (DRD2) small molecule antagonists, cell-based qHTS assay (AID 1963595; active = well fitted inhibition curve with a large enough effect in the signal ratio in the repeat runs, with a control signal flat; the % refers to the signal ratio)
How it was run: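 Stable D2 receptor HEK293 line, 24 h after seeding. Compound preincubated 10 min, then quinpirole (12 nM) with forskolin analogue NKH477 (200 nM), 30 min, room temperature. Detection by time-resolved FRET of cAMP.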

[19] = target: Beta-2 adrenergic receptor (Homo sapiens) (UniProt P07550); assay: Adrenergic beta2 receptor (ADRB2) small molecule agonists, cell-based qHTS assay (AID 1963593);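 also: CHO cells stably overexpressing human ADRB2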
How it was run: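 CHO cells stably over-expressing ADRB2 were plated overnight at 37C, then dosed with compounds plus a stimulation mix containing 100uM IBMX and 25uM Ro-20-1724 for 0.5hr at room temperature. cAMP was measured by HTRF competition, 1hr.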

[20] = p53 small molecule agonists, cell-based qHTS assay (AID 1963582; active = well fitted activation curve with a large enough effect in the signal ratio in the repeat runs, not every such curve was filed as active; the % refers to the signal ratio; also: potency is read from the fitted curve at half-maximal effect)
How it was run: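 16 h compound exposure (37 C) of p53 response element–bla cells, preceded by 5 h recovery at 37 C/5% CO2; read-out via LiveBLAzer B/G FRET substrate, 2 h RT, fluorescence intensity.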

Row | Structure (SMILES) | Potency [1] | Potency [2] | Potency [3] | Potency [4] | Potency [5] | Potency [6] | Potency [7] | Potency [8] | Potency [9] | Potency [10] | Potency [11] | Potency [12] | Potency [13] | Potency [14] | Potency [15] | Potency [16] | Potency [17] | Potency [18] | Potency [19] | Potency [20]
1 | c1ccc2c(c1)ccc1ccccc12 | inactive | inactive | inactive | inactive | inactive | inactive | inactive | inactive | inactive | inactive | inactive | inactive | inactive | inactive | inactive | inactive | inactive | inactive |  | 
2 | Cc1ccc(C)c(C)c1 | inactive | inactive | inactive | inactive | inactive | inactive | inactive | inactive | inactive | inactive | inactive | inactive | inactive | inactive | inactive | inactive | inactive | inactive |  | 
3 | Cc1ccnc2c1NC(=O)c1cccnc1N2C1CC1 | inactive | inactive | inactive | inactive | inactive | inactive | inactive | inactive | inactive | inactive |  |  |  |  | inactive | inactive | inactive |  | inactive | 
4 | Cc1cccc2ccccc12 | inactive | inactive | inactive | inactive | inactive | inactive | inactive | inactive | inactive | inactive | inactive | inactive | inactive | inactive | inactive | inactive | inactive | inactive | inactive | 
5 | COc1ccc2c(c1)c(CC(=O)O)c(C)n2C(=O)c1ccc(Cl)cc1 | inactive | inactive | inactive | inactive | inactive | inactive | inactive | inactive | inactive | inactive |  |  |  |  |  | inactive | inactive | inactive |  | 
6 | CCCCCCCCCCCCCC[N+](C)(C)Cc1ccccc1 | 24.7 µM (active) and 13.3 µM (active) and 12.6 mM (active) | inactive | inactive | inactive | inactive | inactive | inactive | inactive and 17.8 mM (active) | 46.5 µM (active) and inactive | inactive | inactive and 20 mM (active) | 2.7 µM (active) and 631 µM (active) | inactive |  | inactive | inactive | inactive |  | inactive | 
7 | NC(=O)/N=N/C(N)=O | inactive | inactive | inactive | inactive | inactive | inactive | inactive | inactive | inactive | inactive | inactive | inactive | inactive | inactive |  | inactive | inactive | inactive | inactive | 
8 | NC(=O)c1cnccn1 | inactive | inactive | inactive | inactive | inactive | inactive | inactive | inactive | inactive | inactive |  |  |  | inactive | inactive | inactive | inactive | inactive | inactive | 
9 | S=c1nc[nH]c2nc[nH]c12 | inactive | inactive | inactive | inactive | inactive | inactive | inactive | inactive | inactive | inactive |  |  |  |  | inactive | inactive | inactive |  | inactive | 9.99 µM (active) and 7.93 µM (active)
10 | CC1(C)[C@@H]2CC[C@@]1(C)C(=O)C2 | inactive | inactive | inactive | inactive | inactive | inactive | inactive | inactive | inactive | inactive |  |  |  | inactive | inactive | inactive | inactive | inactive | inactive | 
11 | CN(C)CCOC(C)(c1ccccc1)c1ccccn1 (stereo not given) | inactive | inactive | inactive | inactive | inactive | inactive | inactive | inactive | inactive | inactive | inactive | 18.8 µM (active) and 4.1 µM (active) | inactive | inactive | inactive | inactive | inactive | inactive | inactive | 
12 | Nc1ncn([C@@H]2O[C@H](CO)[C@@H](O)[C@H]2O)c(=O)n1 | inactive | 30.6 µM (active) and 7.5 µM (active) | inactive | inactive | inactive | inactive | inactive | inactive | inactive | inactive |  |  |  | inactive | 40.3 µM (active) | inactive | inactive | inactive |  | 
13 | CCCCC/C=C\C/C=C\CCCCCCCC(=O)O | inactive | 60.1 µM (active) and 68.6 µM (active) | inactive | inactive | inactive | inactive | inactive | inactive | inactive | inactive | inactive | inactive | inactive |  |  | inactive | inactive | inactive | inactive | 
14 | NC(N)=S | inactive | inactive | inactive | inactive | inactive | inactive | inactive | inactive | inactive | inactive | inactive and 54.9 µM (active) | inactive | inactive | inactive | inactive | inactive | inactive | inactive | inactive | 
15 | CC(=O)c1ccccn1 | inactive | inactive | inactive | inactive | inactive | inactive | inactive | inactive | inactive | inactive | inactive |  | inactive | inactive | inactive |  | inactive | inactive |  | 
